From PubChem BioAssay (EPA / NIEHS) come the findings set out here.

The AC50 is the concentration giving half of the maximal activity seen.

Values joined by “and” are separate entries in the source; they are usually repeats but may differ in a detail not shown here. Identical values can stand only once. Active and inactive are the calls of the source. The calls were made as follows: active = hit-call score of the fitted dose curve at least 0.9, where 1 is the maximum; inactive = score below 0.9.

The assay can be described thus: BSK_BF4T_SRB: Viability Assessment in the BioMAP Diversity Plus: BF4T Assay (AID 2284274). The conditions noted are these: primary human bronchial epithelial cells with fibroblasts. As for the experimental part:
BSK_BF4T is a cell-based, multiplexed-readout assay that uses bronchial epithelial cells and dermal fibroblasts, a human vascular primary cell, with measurements taken at 24 hours after chemical dosing in a microplate: 96-well plate.BSK_BF4T_SRB is an assay component measured in the BSK_BF4T assay. It measures 0.1% sulforhodamine related to cell death using Sulforhodamine staining technology.Data from the assay component BSK_BF4T_SRB was analyzed at the endpoint, BSK_BF4T_SRB, in the positive analysis fitting direction relative to DMSO as the negative control and baseline of activity. Using a type of viability reporter, gain or loss-of-signal activity can be used to understand protein changes. To generalize the intended target to other relatable targets, this assay endpoint is annotated to the 'cell morphology' intended target family, where the subfamily is 'cell conformation'.
The levels of cell surface (or secreted, indicated by the prefix "s") biomarker endpoints were measured by ELISA. Overt cytotoxicity to cells in confluent adherent cultures (all systems other than the BT system) was assessed by measuring total protein levels using sulforhodamine B (SRB) staining in parallel cultures at the time of biomarker measurements, indicated as SRB endpoints. For proliferation assays for adherent cell types, individual cell types are cultured at sub-confluence and relative cell numbers quantified by SRB staining at time points optimized for each system (48 h: 3C and CASM3C systems; 72 h: BT and HDF3CGF systems; 96 h: SAg system). SRB was performed by staining cells with 0.1% SRB after fixation with 10% TCA and reading wells at 560 nm.Viability and proliferation of PBMC (T cells) was quantified by Alamar Blue reduction for the SAg and BT systems. For PBMC viability (referred to as PBMC Cytotoxicity within the assay endpoint names), cells were plated (75,000/well in a 96-well plate) and then chemical samples added for 1 h before addition of activators, SEB and TSST-1 (20 ng/mL final concentration each). Cells were incubated for 90 h. Then, Alamar Blue (20 uL/well) (Invitrogen, Cat DAL1100) was added for 6 h, and the plates were read with a fluorescence microplate reader at 546/580 nm (excitation/emission). For PBMC proliferation, cells were plated and activated as above but incubated for only 16 h prior to addition of Alamar Blue. Plates were read after 6 h.
Take `FC(F)(Br)C(F)(F)C(F)(F)C(F)(F)C(F)(F)C(F)(F)Br`: the outcome was inactive.
Take `O=C(O)C(F)(F)C(F)(F)C(F)(F)C(F)(F)C(F)(F)C(F)(F)C(F)(F)C(F)(F)C(F)(F)C(F)F`: the AC50 was 41.7 µM (active) and 40.8 µM (active).
For `O=C(O)C(F)(F)C(F)(F)C(F)(F)F`, the result was inactive.
With `O=C(O)C=C(C(F)(F)F)C(F)(F)F`, the result was inactive.
`O=C(O)C(F)(F)C(F)(F)C(F)(F)C(F)(F)C(F)(F)C(F)(F)C(F)(F)C(F)(F)C(F)(F)C(F)(F)C(F)(F)C(F)(F)F`: the result was inactive.
In the case of `O=C(O)C(F)(F)C(F)(F)C(F)(F)C(F)(F)F`, the outcome was inactive.
Take `C=CC(=O)OCC(F)(F)C(F)(F)C(F)(F)C(F)(F)COC(=O)C=C`: the outcome was inactive.
For the molecule `CCCCCCCCC(F)(F)C(F)(F)C(F)(F)C(F)(F)C(F)(F)C(F)(F)F`, the outcome was inactive.
For the molecule `FC(F)(F)C(F)(F)C(F)(F)C(F)(F)C(F)(F)C(F)(F)C(F)(F)Br`, the result was inactive.
As to `Cc1ccc(S(=O)(=O)OCC(F)(F)C(F)(F)C(F)(F)C(F)(F)C(F)(F)C(F)F)cc1`, the result was inactive.
For the molecule `OCC(F)(F)C(F)(F)C(F)(F)C(F)(F)C(F)(F)C(F)(F)F`, the result was inactive.
Take `FC(F)(F)C(F)(F)C(F)(F)C(F)(F)C(F)(F)C(F)(F)CC1CO1` (stereo not given): the outcome was inactive.
As to `FC(F)(I)C(F)(F)C(F)(F)C(F)(F)I`, the half-maximal activity concentration (AC50) was 51.3 µM (active) and 50.7 µM (active) and 46.5 µM (active).
`FC(F)(F)C(F)(F)C(F)(F)C(F)(F)C(F)(F)C(F)(F)C(F)(F)C(F)(F)F`: the result was inactive.
Same read-out and setting: in the case of `O=C(O)C(F)(OC(F)(F)C(F)(OC(F)(F)C(F)(F)C(F)(F)F)C(F)(F)F)C(F)(F)F` (stereo not given) it was “inactive”.
Take `CC(C)(C)C(=O)CC(=O)C(F)(F)C(F)(F)C(F)(F)F`: the outcome was inactive.
Take `O=P(O)(O)OCCC(F)(F)C(F)(F)C(F)(F)C(F)(F)C(F)(F)C(F)(F)F`: the result was inactive.
With `FC(F)(F)C(F)(F)CNCC(F)(F)C(F)(F)F`, the result was inactive.
The same measure, in the same setting: the value for `NC(=O)C(F)(F)C(F)(F)C(F)(F)C(F)(F)F` was “inactive”.
Turning to `OCC(F)(F)C(F)(F)C(F)(F)F`, the result was inactive.
In the case of `C=C(C)C(=O)OCC(F)(F)C(F)(F)C(F)(F)C(F)(F)C(F)(F)C(F)(F)C(F)(F)F`, the outcome was inactive.
Same read-out and setting: the value for `FC(F)(F)C(F)(F)C(F)(F)C(F)(F)C(F)(F)CCI` was “inactive”; that for `C=CC(=O)OCC(F)(F)C(F)(F)C(F)(F)C(F)(F)C(F)(F)C(F)(F)C(F)(F)F` was “inactive”.
Turning to `O=S(=O)(OCCOC(F)(F)F)C(F)(F)F`, the result was inactive.
Take `OCC(F)(F)C(F)(F)C(F)(F)C(F)F`: the outcome was inactive.
For the molecule `C=C(C)C(=O)OCCC(F)(F)C(F)(F)C(F)(F)C(F)(F)C(F)(C(F)(F)F)C(F)(F)F`, the result was inactive.
Still for that read-out and setting: in the case of `O=S(=O)(O)C(F)(F)C(F)(F)C(F)(F)C(F)(F)C(F)(F)C(F)(F)C(F)(F)F` it was “inactive”; in that of `O=C(O)C(F)(F)C(F)(F)F`, “inactive”; in that of `FC(F)(F)C(F)(F)C(F)(F)CI`, “inactive”.
The same measure, in the same setting: in the case of `O=C(O)C(F)(F)C(F)(F)OC(F)(F)F` it was “inactive”.
For the molecule `FC(F)(F)C(F)(F)C(F)(F)C(F)(F)C(F)(F)C(F)(F)C(F)(F)I`, the result was inactive.
Same read-out and setting: in the case of `C=CC(F)(F)C(F)(F)C(F)(F)C(F)(F)C(F)(F)C(F)(F)C(F)(F)C(F)(F)C=C` it was “inactive”; in that of `FC(F)(F)C(F)(F)C(F)(F)C(F)(F)C(F)(F)C(F)(F)C(F)(F)C(F)(F)CCS`, “inactive”.
For the molecule `OCCCC(F)(F)C(F)(F)C(F)(F)C(F)(F)C(F)(F)C(F)(F)C(F)(F)F`, the AC50 was 51 µM (active) and 53.6 µM (active).
Consider `O=C(O)C(F)(OC(F)(F)C(F)(OC(F)(F)C(F)(OC(F)(F)C(F)(F)C(F)(F)F)C(F)(F)F)C(F)(F)F)C(F)(F)F` (stereo not given), for which the outcome was inactive.
Take `COC(=O)CCC(F)(F)C(F)(F)C(F)(F)C(F)(F)F`: the outcome was inactive.
Still for that read-out and setting: the value for `FC(F)(F)C(F)(F)C(F)(F)C(F)(F)CCI` was “inactive”; that for `C=C(C)C(=O)OCC(F)(F)C(F)(F)C(F)(F)F` was “inactive”.
Consider `O=C(O)C(F)(F)C(F)(F)C(F)(F)C(F)(F)C(F)(F)C(F)(F)C(F)(F)C(F)(F)Cl`, for which the AC50 is 36.9 µM (active) and 39.9 µM (active).
As for `FC(F)(F)C(F)(F)C(F)(F)N(C(F)(F)C(F)(F)C(F)(F)F)C(F)(F)C(F)(F)C(F)(F)F`, the result was inactive.
